aSyn 5UTR inh – 5' untranslated region of α-synuclein, MLPCN primary screen. inhibition, % (tested at 7.5 µM). alpha-synuclein 5'UTR reporter, inhibitor activity. actives 0.82% (n = 300,000). AID 1813; in the data active = inhibition above about 60%;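 note: H4 neuroglioblastoma cells stably carrying SNCA 5'UTR luciferase fusion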
Ba/F3 V617F tox – lowers viability of Ba/F3 cells expressing EpoR and JAK2V617F. ATP luminescence. inhibition, % at 5.6 µM. actives 1.1% (n = 220,000). AID 1446;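 active = inhibition above the campaign mean plus 3 SD over all tested compounds, cut at about 24% in these data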;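 note: cytokine-independent growth of Ba/F3 cells driven by EpoR plus mutant JAK2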
BaF3 tox – reduces parental Ba/F3 cell viability, JAK2V617F counter-screen; CellTiter-Glo ATP luminescence; inhibition, % at 5.6 µM; actives 1.1% (n = 220,000); AID 1486;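 active = inhibition above a per-campaign cutoff, the mean inhibition of all tested compounds plus 3 SD, cut at about 27% in these data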
KLF5 inh – suppresses KLF5 promoter-driven expression; DLD-1 KLF5 promoter-luciferase reporter, luminescence; inhibition, % at 5 µM; actives 0.23% (n = 290,000); AID 1700;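 active = inhibition above a per-plate limit of that plate's mean compound inhibition plus 3 SD, cut at about 60% in these data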;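 note: higher means less KLF5 promoter-driven luciferase light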
IEC-6 cytotox – counter-screen for KLF5 inhibitors: cytotoxicity in IEC-6 cells | actives 0.78% (n = 290,000) | AID 1825 | inhibition, % at 5 µM | IEC-6 cytotoxicity, luminescence viability; in the data active = inhibition above about 22%
APP transl inh – APP translation inhibition; SH-SY5Y APP 5'UTR-luciferase reporter, luminescence; inhibition, % at 2 µM; actives 0.82% (n = 190,000); AID 1285;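 active = inhibition above a set limit, derived from the sample mean plus 3 SD, cut at about 45% in these data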
Numbers stand for hits; . = inactive; ? = inconclusive; / = not tested or not shown. In the library only some 2.2% were active in any assay of this set; here they are far more common.

SMILES | aSyn 5UTR inh | Ba/F3 V617F tox | BaF3 tox | KLF5 inh | IEC-6 cytotox | APP transl inh
CC(=O)Nc1ccc(C(=O)Nc2nc(-c3ccccn3)cs2)cc1 | . | . | . | . | . | .
CC1CCc2cccc3c2N1c1cc(C#N)c(C#N)cc1O3 (stereo not given) | 71 | . | . | . | . | .
CCC(C)N1CCN(S(=O)(=O)Cc2ccccc2)CC1 (stereo not given) | . | / | / | . | . | /
N#CC(C#N)=C(Nc1ccc(F)cc1)SCc1cccc(F)c1 | . | 55.2 | 67.1 | . | 33.7 | .
O=c1c2ccccc2[nH]c(=S)n1Cc1cccnc1 | . | . | . | . | . | 56.1
COC(=O)c1cc(COc2ccc3ccc(=O)oc3c2)c(C)o1 | . | . | 94 | . | . | .
Cn1[nH]c(C(F)(F)F)c(C=Nc2ccc(Cl)cc2)c1=O | . | . | . | . | . | .
C=CCN(c1ccc(C(=O)NCCSc2ccccc2)cc1)S(C)(=O)=O | . | / | / | . | . | /
Cc1ccc(-c2cc(=O)c3cc(F)ccc3[nH]2)cc1 | . | . | . | . | . | .
COc1ccc(N2CC(C(=O)Nc3ncccc3C)CC2=O)cc1 (stereo not given) | . | . | 101 | . | . | .
CN=c1scc(-c2cccs2)n1/N=C/c1ccc(O)c(O)c1O | . | . | . | . | . | .
COc1ccc(-c2coc3cc4oc(=O)c5ccccc5c4cc23)cc1F | 81.1 | . | . | . | . | 95.8
COc1cccc(-c2ccc(SCC(=O)NC3CCCCC3)nn2)c1 | . | / | / | . | . | /
COc1ccc(-n2nc(C(=O)NCC(=O)Nc3ccc(F)cc3)c3ccccc3c2=O)cc1 | . | / | / | . | . | /
Cc1cc2nc(SCC(=O)Nc3ccccc3C(=O)O)[nH]c2cc1C | . | . | . | . | . | .
Cc1cc(Br)ccc1OCC(=O)NNC(=O)c1ccc(NC(=O)C2CC2)cc1 | . | . | . | . | . | 45
Cc1ccccc1OCCNC(=O)/C=C/c1ccccc1 | . | . | . | . | . | .
Cc1ccc(NS(=O)(=O)c2ccc3c(c2)n(C)c(=O)n3C)c(C)c1 | . | / | / | . | . | /
COc1ccc(-c2c[n+](CC(=O)c3ccccc3)c3n2CCCCC3)cc1 | . | 48 | 60 | . | . | /
C[C@]12C(=O)N(c3ccc(Cl)cc3)C(=O)N1[C@@H]1c3ccccc3OC[C@@H]1[C@H]2c1ccccc1 | . | / | / | / | / | /
CCC1=Nc2cc(C(=O)NCc3ccco3)ccc2Sc2ccc(Cl)cc21 | . | . | 73 | . | 22 | 95
Cc1nc(/N=C\c2ccc(N(C)C)cc2)sc1C | . | / | / | / | / | /
CN(CC(=O)Nc1ccc(Cl)c(C(F)(F)F)c1)C(=O)c1cn2ccccc2n1 | . | / | / | / | / | /
CC1CC(C)(C)CC2(C1)NC(=O)N(CC(=O)N(Cc1ccccc1)c1ccccc1)C2=O (stereo not given) | . | / | / | / | / | /
Cc1c(C)n(Cc2ccc(Cl)cc2)c2ccc(C(=O)NCCN3CCOCC3)cc12 | . | / | / | . | . | /
SMILES | aSyn 5UTR inh | Ba/F3 V617F tox | BaF3 tox | KLF5 inh | IEC-6 cytotox | APP transl inh
O=C1c2ccccc2C(=O)C1c1ccc2ccccc2n1 | 94.4 | . | . | . | . | .
COc1ccc(C)cc1NC(=O)C(=O)NCc1ccncc1 | . | . | 96 | . | . | .
CCC(C)c1ccccc1N1CC(C(=O)Nc2ccc(S(=O)(=O)N3CCOCC3)cc2)CC1=O (stereo not given) | . | / | / | / | / | /
O=S(=O)(c1ccc(Cl)cc1)N1CCN(Cc2ccc(O)c3ncccc23)CC1 | 77 | . | . | . | . | .
O=c1cnn(Cc2ccc(F)cc2)c2ccccc12 | . | / | / | . | . | /
O=c1c2sc(-c3ccccc3)cc2nc2n1CCC2 | 82.4 | . | . | . | . | .
CCN(CC)S(=O)(=O)c1ccc(NC(=O)Cc2cccs2)cc1 | . | . | . | . | . | .
CCn1c(=S)sc2c(=O)n(CC(=O)Nc3cccc(OC)c3)c(C)nc21 | . | / | / | . | . | /
COc1cccc(CNC(=O)CC2Sc3ccccc3NC2=O)c1 (stereo not given) | . | . | 59 | . | . | .
Cc1ccc(CN=C(N)Nc2nc(C)cc(C)n2)cc1 | 117.0 | 80.6 | 77.3 | . | 48.0 | 70.8
O=C1CCCN1CC(O)CS(=O)(=O)Cc1ccc(Cl)cc1 (stereo not given) | . | / | / | / | / | /
O=C1CCCN1CCCNc1nc2c(S(=O)(=O)c3ccccc3)nnn2c2ccc(Cl)cc12 | . | / | / | . | . | /
COc1ccc(C(=O)N2CCOC2CNC(=O)C(=O)NCc2ccc(Cl)cc2)cc1 (stereo not given) | . | . | 63 | . | . | .
Clc1ccc(C[n+]2cc(-c3ccccc3)n3c2CCCCC3)c(Cl)c1 | . | 85.6 | 79.3 | . | . | .
COc1cccc2sc(N(CCCN(C)C)C(=O)c3ccc(S(=O)(=O)N4CCc5ccccc5C4)cc3)nc12 | 94 | / | / | . | . | /
CCOc1cc(C(=O)N/N=C/C(Br)=C/c2ccccc2)cc(OCC)c1OCC | 104 | . | . | . | . | 90
Cc1[nH]n(-c2ccccc2)c(=O)c1N=Nc1ccccc1O | ? | . | . | . | . | 57.5
COc1ccccc1C(O)P(=O)(OCC(C)C)c1ccc(N(C)C)cc1 (stereo not given) | . | / | / | . | . | /
COc1cc(-c2noc(C)c2C#CC2(O)CCCCC2)cc(OC)c1OC | . | / | / | . | . | /
COc1cc2c(cc1O)CC[n+]1cc3c(OC)c(OC)ccc3cc1-2 | . | . | 45 | . | . | .
COc1cccc(C(=O)Nc2ccc3[nH]c(=O)[nH]c3c2)c1OC | 67.8 | / | / | . | . | /
O=C(N/N=C/c1c(Cl)cccc1Cl)c1n[nH]c2c1CCCC2 | . | . | . | . | . | .
Oc1ccc2ccccc2c1N=Nc1ccccc1F | . | . | . | . | . | /
CCCCN1/C(=C/c2cccc[n+]2C)Sc2cc(NC(C)=O)ccc21 | . | / | / | . | . | /
CCCC(=O)NC(c1ccco1)c1cc([N+](=O)[O-])c2cccnc2c1O (stereo not given) | . | . | . | . | . | .
SMILES | aSyn 5UTR inh | Ba/F3 V617F tox | BaF3 tox | KLF5 inh | IEC-6 cytotox | APP transl inh
CCCCn1c(NC(C)=O)c(C#N)c2nc3ccccc3nc21 | . | . | . | . | . | 52
CCOC(=O)C[N+](C)(C)CCOC1CC2CCC1(C)C2(C)C (stereo not given) | . | . | 30 | . | . | .
CSc1ccccc1NC(=O)c1c(Br)cnn1C | . | . | . | . | . | 50.7
O=C(COc1ccc(C(=O)c2ccccc2)cc1)NCc1ccc(F)cc1 | 113 | . | . | . | 41 | .
COc1ccc2nc(N=Nc3c(O)ccc4ccccc34)sc2c1 | . | . | . | . | . | 69
COc1ccc2nc(NC(=O)Nc3cccc4ccccc34)sc2c1 | . | . | . | . | . | .
Cc1nn(C(=O)C(C)N2C(=O)c3ccccc3C2=O)c(C)c1Br (stereo not given) | . | . | 93.9 | . | . | .
CC(C)Cn1cnc2c(=O)oc3ccccc3c21 | . | . | . | . | . | .
